Laboratory results reported in ChEMBL document CHEMBL4513136, “CO-ADD screening of CSIC (Spain) compounds”.
Entries with a potency or affinity are not part of this list.

These compounds were tested on Escherichia coli. Conditions: Concentration 32 ug.mL-1; ASSAY_TEST Inhibition of Bacterial Growth; detection method Absorption (OD600); MEDIA CAMHB; plate type 384well; NBS; CORNING #3640; time 18 hr.

| Structure (SMILES) | Inhibition |
| --- | --- |
| O=C(Cc1cc(O)ccc1O)Nc1ccc(O)cc1 | -10.96% |
| COc1ccc(OC)c(C(=O)/C=C/c2c[nH]c3ccc(OC)cc23)c1 | -14.33% |
| O=C(/C=C/c1ccccc1O)c1cc(O)c(O)cc1O | -8.37% |
| COc1ccccc1/C=C/C(=O)c1cc(OC)c(OC)cc1OC | -13.16% |
| COc1ccc(OC)c(C(=O)CCc2ccccc2O)c1 | -20.89% |
| O=C(CCc1ccc(O)cc1O)c1cc(O)ccc1O | -20.02% |
| Oc1ccc(O)c(-c2cn(-c3ccc(O)c(O)c3)nn2)c1 | -12.66% |
| CC1C(=O)N(Cc2ccc(OCCN3CCOCC3)cc2)C1(Cc1ccccc1)C(=O)O (stereo unspecified) | -10.5% |
| COc1ccc(OC)c(CC(=O)Nc2ccc(OC)cc2OC)c1 | -12.34% |
| COc1ccc(OC)c(-c2cn(-c3ccc(OC)c(OC)c3)nn2)c1 | -27.73% |
| COc1ccc(C(=O)/C=C/c2ccc(OC)cc2OC)cc1 | -22.4% |
| COc1ccc(NC(=O)Cc2cc(OC)ccc2OC)cc1 | -11.77% |
| COC(=O)c1c(C(Cc2ccccc2)NC(=O)OCc2ccccc2)[nH]c2ccccc12 (stereo unspecified) | -13.62% |
| COC(=O)C1(Cc2ccc(OCc3c(Cl)cccc3Cl)cc2)C(C)C(=O)N1Cc1ccc(OC)cc1 (stereo unspecified) | -12.56% |
| COc1ccc(OC)c(C(=O)CCc2ccc(O)cc2)c1 | -22.53% |
| COc1ccc(CN2C(=O)C(C)C2(Cc2cn(C(=O)OC(C)(C)C)c3ccccc23)C(=O)OC(C)(C)C)cc1 (stereo unspecified) | -6.98% |
| COc1ccc(OC)c(C(=O)/C=C/c2ccccc2O)c1 | -22.92% |
| COc1ccc(OC)c(NC(=O)Nc2ccc(OC)cc2OC)c1 | -17.47% |
| O=C(Nc1ccc(O)cc1O)Nc1cc(O)ccc1O | -13.5% |
| COc1ccc(OC)c(C(=O)/C=C/c2ccc(O)cc2)c1 | -21.08% |
| O=C(OCc1ccccc1)N1C(=O)C(c2ccccc2NC(=O)C(F)(F)F)=C(O)C1Cc1ccccc1 (stereo unspecified) | -6.54% |
| O=C(/C=C/c1c[nH]c2ccc(O)cc12)c1cc(O)ccc1O | -12.64% |
| O=C(Cc1cc(O)ccc1O)Nc1cc(O)ccc1O | -14.95% |
| COc1ccc(OC)c(CC(=O)Nc2cc(OC)ccc2OC)c1 | -12.93% |
| Oc1ccc(-n2cc(-c3cc(O)ccc3O)nn2)cc1 | -16.85% |
| O=C(Cc1cc(O)ccc1O)Nc1ccc(O)cc1O | -13.2% |
